# Shiga toxin inh: Shiga toxin inhibition | Vero cells, Shiga toxin protein synthesis inhibition reporter | inhibition, % at 38.7 µM | actives 9.2% (n = 290,000) | AID 2315; in the data active means inhibition mostly above about 28%, no sharp cut-off; inactive means mostly below about 43%; further: 0% is about no effect
# Cycloheximide cs: affects cycloheximide protein synthesis inhibition readout, counter-screen; AID 2314; max response, %; cell reporter, cycloheximide protein synthesis inhibition counterscreen; actives 12% (n = 300,000); in the data active means max response mostly above about 13%, no sharp cut-off; inactive means mostly below about 14%; further: read at 38.3 µM for the half of the compounds with a filed dose; 0% is about no effect
# Pf growth 48h: inhibits P. falciparum growth in the first generation, 48 h | P. falciparum luciferase growth in erythrocytes, 48 h | Potency, µM (highest dose often 28.7 µM), for inactives: at the highest dose activity change, negative = inhibition, usual class: inhibitors | AID 504832 | actives 5.9% (n = 310,000); further: potency means the concentration at half of the fitted maximal effect; on the % scale 0 is the no-effect control and ±100 the full control effect
#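 Parasite viability was followed by luminescence of a genomically integrated firefly luciferase. Cultures held 0.1% parasitemia at 2% hematocrit (final), incubated under 5% CO2 at 37 C.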
# NS1 inh: blocks influenza NS1 protein function. actives 0.4% (n = 270,000). AID 2326. Potency, µM (top dose mostly 46.1 µM), without a hit: top-dose activity, positive = more growth; calls by dose curve; further: potency means the concentration at half of the fitted maximal effect; actives are rising curves; nearly all actives have a fitted effect of over 50% in size
#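 A cell-based growth assay was used: compounds that relieve NS1-induced slow growth of budding yeast raise OD600. Assay medium was yeast nitrogen base with ammonium sulphate and -URA supplement, pH 6.0, with 2% galactose.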
# Pf growth 96h: P. falciparum growth inhibition at 96 hour, primary screen for plastid delayed-death inhibitors. Potency, µM (doses to about 28.7 µM), for the others: top-dose activity change, negative = inhibition, most hits filed as inhibitors. actives 6.9% (n = 320,000). P. falciparum luciferase reporter growth, 96 h; further: potency means the concentration at half of the fitted maximal effect; on the % scale 0 is the no-effect control and ±100 the full control effect
#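 Two-generation exposure (96 h) targets delayed-death phenotype. Reporter parasites carrying integrated firefly luciferase, in red cells at 2% hematocrit and 0.05% parasitemia final, kept at 37 C, 5% CO2; luminescence loss indicates inhibition.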
# Starred values were filed as active, the others as inactive; ? = inconclusive; · = no result given. A selection: hits, their analogues and other compounds. The true share with any hit is near 21%. Unless noted, the call rests on the fitted dose curve; in most records, active means well fitted inhibition curve with a large enough effect; inconclusive means small, poorly fitted or top-dose-only effect, or another doubt; inactive means no such curve, though single readings can be large or run the other way.
SMILES,Shiga toxin inh,Cycloheximide cs,Pf growth 48h,NS1 inh,Pf growth 96h
Cn1nc(C(=O)Nc2ccc(S(=O)(=O)N3CCCCC3)cc2)c2ccccc2c1=O,-7.7,8.8,?,·,8.28µM*
Cn1c(=O)c(/C=C/c2ccccc2)nc2ccccc21,73.5*,34.2*,106.4%,-10.2%,-44.2%
O=C(CN1CCc2ccccc2C1)c1cccs1,81.6*,48.7*,?,-7.7%,·
CSCCCN1CCC(n2nccc2NC(=O)CCCc2ccccc2)CC1,-9.4,5.5,?,11.4%,?
COc1ccc2nc(/C=N/NC(=O)CCCCCNC(=O)OC(C)(C)C)ccc2c1,138.2,40.7*,?,-5.8%,?
CC(C)N(Cc1ccccc1)C(=O)CN1C(=O)NC2(CCCCCC2)C1=O,·,·,?,·,-23.2%
Cc1ccc(S(=O)(=O)NC(=O)NCCc2ccccc2)cc1,89.4,14.5*,16.3%,·,-4.2%
O=S(=O)(/N=C/c1c(O)ccc2ccccc12)c1ccccc1,18.2,11.1*,0.0%,3.5%,0.0%
CC(C(=O)NC1CCCC1)N(C(=O)c1snc(C(N)=O)c1N)c1ccc2c(c1)OCCO2 (stereo not drawn),-19.7,-4.1,?,1.8%,-16.3%
O=C(N/N=C/c1cccc(C(F)(F)F)c1)c1ccccc1O,120.9*,30.2*,0.0%,-19.1%,?
C/C(=N\NC(=O)c1cccc([N+](=O)[O-])c1)c1cccc(NC(=O)C2CC2)c1,14.0,16.7*,-2.3%,-0.1%,16.0%
O=C(NN=C1CCCCCCC1)c1ccc2ccccc2n1,26.6,17.3*,0.0%,·,?
Cc1ccc(Cn2ccc(NC(=O)c3cc(-c4ccc(F)cc4)on3)n2)cc1,-2.2,5.2,-21.1%,11.0%,3.29µM*
CCCOc1ccc(C(=O)NNC(=O)CCNC(=O)c2ccco2)cc1OC,·,·,43.9%,·,43.5%
COC(=O)c1cc2sccc2n1Cc1nc(-c2ccc(Cl)cc2)oc1C,24.0,4.3,12.2%,5.0%,10.4µM*
CCc1ccc(/C=C/C(=O)c2c(C)cc(C)[nH]c2=O)cc1,-4.6,1.3,9.28µM*,-16.8%,-20.4%
Cc1ccc2nc(SC(C)C(=O)N3CCCCC3)[nH]c2c1 (stereo not drawn),105.1,34.6*,13.1%,·,29.3%
NS(=O)(=O)c1ccc(NC(=S)NCCc2ccccc2)cc1,10.3,2.8,14.0%,-6.2%,111.0%
Cc1noc(C)c1C(=O)NCCc1ccc(Cl)cc1,16.7,-1.7,0.0%,-4.5%,·
O=C(NNc1cccc(Cl)n1)c1ccc(Cl)cc1Cl,29.1,24.0*,52.8%,-2.9%,0.0%
O=C(O)C1CCN(C(=O)c2ccc3c(c2)OCO3)CC1,5.7,0.9,74.3%,-5.1%,9.2%
O=c1c(-c2ccc(Cl)cc2)coc2c(CN3CCOCC3)c(O)ccc12,22.9,16.9,8.28µM*,?,10.4µM*
O=C(Cn1cc2c(n1)CCCC2)NCc1cccs1,-4.6,2.7,·,-10.0%,5.22µM*
CCOC(=O)N/N=C\C=C\c1ccco1,-6.6,-0.4,16.5%,14.4%,?
Cc1ccc(-c2nc(N)sc2-c2ccccc2)cc1C,6.4,2.7,16.0%,21.3%,?
SMILES,Shiga toxin inh,Cycloheximide cs,Pf growth 48h,NS1 inh,Pf growth 96h
O=C(CCNC(=O)c1ccc(Br)cc1)NCc1ccco1,·,·,37.8%,·,27.4%
CCOC(=O)c1ccccc1NC(=S)N1CCN(C2CCCCC2)CC1,-8.4,-1.4,-21.5%,·,0.0%
Cc1ccc(C(=O)Nc2ccc(NC(=O)c3ccc(C)o3)cc2)o1,23.5,8.7,-6.9%,-0.9%,20.7%
O=C(NCCCc1ccccc1)Nc1cccc(Cl)c1,24.0*,34.7*,?,-57.4%,11.5%
CCC(C)c1ccc(NC(=O)C2CCN(c3ncccn3)CC2)cc1 (stereo not drawn),-4.7,1.0,?,15.0%,16.5%
O=C(CSc1ccccc1)Nc1cc(S(=O)(=O)N2CCOCC2)ccc1N1CCOCC1,-8.5,-2.3,?,0.0%,?
Cc1cccc(C)c1OCC(O)Cn1c2ccccc2c2ccccc21 (stereo not drawn),-6.0,-4.8,10.4µM*,20.5%,30.6%
O=[N+]([O-])c1nn(-c2ccc3c(c2)OCCO3)n(O)c1=NCc1ccc(F)cc1,91.8*,102.6*,119.7%,-14.2%,-10.8%
O=C(CSc1ccc2nnc(CCNC(=O)c3ccc(F)cc3)n2n1)NCC1CCCO1 (stereo not drawn),-0.4,-2.0,0.2%,17.7%,-24.8%
CCCCCC(=O)NNC(=O)Nc1ccccc1,-14.9,-3.9,23.4%,-2.3%,?
O=C(/C=C/NNC(=O)c1ccccc1)c1ccccc1,19.7,27.5*,·,-30.5%,5.2%
O=C(COC(=O)/C=C/c1ccc([N+](=O)[O-])cc1)NC1CCCCC1,·,·,16.5%,·,?
O=C(OCc1csc(-c2ccccc2)n1)C1=NN(c2ccccc2)C(=O)CC1,·,·,107.0%,·,78.9%
COc1cc(-c2cc(C(=O)NCc3ccco3)c3ccccc3n2)cc(OC)c1OC,27.0,23.2*,?,0.6%,10.4µM*
Clc1ccc(-c2cn3c(n2)CCC3)cc1,72.8,27.7*,159.6%,-2.5%,5.1%
Cc1nc(NC(=O)/C=C/c2ccccc2)sc1C(=O)Nc1ccccc1,-1.2,-1.0,48.4%,12.2%,25.0%
Cc1cc(C)c(OCC(=O)Nc2cccc(O)c2)cc1C,59.0*,28.3*,190.6%,-9.2%,2.7%
CCOc1ccc(NC(=S)NC(C)CCc2ccccc2)cc1 (stereo not drawn),-7.1,8.8,?,-37.7%,?
Nc1nc(N)nc(-c2cccc(Cl)c2Cl)n1,·,·,7.6%,·,81.9%
Cc1n(CC(=O)c2ccc(F)cc2)c2ccccc2[n+]1C,-8.1,-1.0,3.7µM*,·,?
O=C(COc1ccccc1)Nc1cc(Cl)ccc1Cl,37.1*,17.5*,54.2%,5.9%,43.9%
Cn1c2ccccc2c2nnc(SCC(N)=O)nc21,-4.7,-3.9,32.1%,5.0%,0.7%
CCOc1ccc(-c2nc(CSCC(=O)NC3CC3)c(C)o2)cc1,2.4,21.5*,13.1µM*,-3.8%,23.4%
CCN(CC)c1nc(N)c2c(N)n(-c3ccccc3C)c(=S)c(C#N)c2c1C#N,15.8,5.8,12.5%,?,·
O=C(N/C(=C\c1ccc(-c2ccccc2)o1)C(=O)N1CCOCC1)c1ccccc1,-20.2,1.8,-23.0%,1.9%,345.0%
COc1ccccc1C(=O)NC(CCSC)C(=O)NCC(c1ccccc1OC)N1CCCC1 (stereo not drawn),·,·,?,·,-29.1%
CCN(CC)C(=O)c1sc2nc(-c3cccs3)cc(-c3cccs3)c2c1N,-13.4,-0.9,4.15µM*,1.8%,?
